# TDP1 inh: TDP1 (human) enzyme inhibition; recombinant TDP1, AlphaScreen DNA substrate cleavage; 0.28% of 350,000 active; Potency, µM (doses to about 130 µM), without a hit: top-dose activity change, negative = inhibition, most hits filed as inhibitors; Q9NUW8; also: potency is read from the fitted curve at half-maximal effect; % is scaled to controls: 0 for no effect and ±100 for the full control effect; nearly all actives have a fitted effect of over 40% in size
#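 E. coli-derived human Tdp1, 1 nM final. Cpd preinc 15 min RT; substrate 15 nM final, 5 min RT; AS bead mix 10 ug/ml final, 10 min RT. Signal loss = tyrosine-FITC cleavage. No-enzyme wells = max signal.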
# CtBP-E1A inh: CtBP/E1A binding inhibition | AlphaScreen GST-E1A/His-CtBP binding, 1536-well; active compounds read low | activity change, % (no concentration beside the values) | 0.49% of 340,000 active | AID 651724; in the data active = activity change below about -65%; inconclusive = mostly about -30% to -63%; also: % is scaled to controls: 0 for no effect and ±100 for the full control effect
#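 In 5 uL wells, 23 nL compound meets equimolar GST-E1A and His-CtBP (5X stock 125 nM each) for 2 h, 37 °C. Beads (5X, 50 ug/mL) then 1 h, 37 °C, dark.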
# JMJD2A Tudor inh: JMJD2A Tudor domain (human) inhibition. O75164. AlphaScreen JMJD2A-Tudor / H3K4me3 peptide binding. Potency, µM (titrated, usually from 114 µM), for the others: at the highest dose activity change, negative = inhibition, most hits filed as inhibitors. 4.4% of 390,000 active. AID 504339; also: potency is read from the fitted curve at half-maximal effect; % is scaled to controls: 0 for no effect and ±100 for the full control effect; nearly all actives have a fitted effect of over 50% in size
# BAZ2B inh: inhibitors of human BAZ2B bromodomain | 4.4% of 360,000 active | AlphaScreen BAZ2B-H3K14Ac peptide displacement | AID 504333 | Potency, µM (top dose mostly 114 µM), for the others: at the highest dose activity change, negative = inhibition, hits mostly inhibitors; also: potency is read from the fitted curve at half-maximal effect; % is scaled to controls: 0 for no effect and ±100 for the full control effect; nearly all actives have a fitted effect of over 60% in size
#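 BAZ2B (50 nM) with biotin-H3(5-23)K14Ac peptide (50 nM) in PBS pH 7.4, 0.01% Tween-20, preformed 30 min, then compound 30 min at room temperature; top concentration 110uM. AlphaScreen streptavidin donor/nickel chelate acceptor beads (10 ug/mL final), 20 min dark, signal read.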
# HP1b chromo inh: blocks HP1-beta chromodomain binding to methylated histone tails. AID 540317. 0.56% of 390,000 active. Potency, µM (doses to about 114 µM), without a hit: at the top dose activity change, negative = inhibition, hits mostly inhibitors. AlphaScreen HP1-beta / biotin-H3K9me3 peptide binding. P83916; also: potency is read from the fitted curve at half-maximal effect; nearly all actives have a fitted effect of over 70% in size
# Target sequence (P83916 whole entry, looked up): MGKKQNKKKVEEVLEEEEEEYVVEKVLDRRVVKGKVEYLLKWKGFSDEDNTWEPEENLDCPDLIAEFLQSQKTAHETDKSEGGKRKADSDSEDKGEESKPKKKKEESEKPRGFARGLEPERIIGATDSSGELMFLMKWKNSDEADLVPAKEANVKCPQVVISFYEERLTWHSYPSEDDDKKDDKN
#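 AlphaScreen: HP1-beta (50 nM) preformed 30 min with biotin-H3(1-18)K9me3 peptide (50 nM) in PBS pH 7.4, 0.01% Tween-20. Compound added for 30 min at RT, then streptavidin donor/nickel chelate acceptor beads (10 ug/mL) for 30 min.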
# Six1-Eya2 blk: blocks human Six1 binding to Eya2; AlphaScreen GST-Six1/His-Eya2 binding, biochemical; active compounds read low; Q15475+O00167; 0.56% of 360,000 active; activity change, % (concentration not given with the values); in the data active = activity change below about -65%; inconclusive = mostly about -30% to -63%; also: % is scaled to controls: 0 for no effect and ±100 for the full control effect
#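 Six1/Eya2 binding was read as AlphaScreen signal after compounds were pinned into GST-Six1 plus His-tagged Eya2 (5X stock 250/500 nM) in pH 8.0 Tris/NaCl/TCEP buffer, beads added, then incubated 1 h, 37 C, dark.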
# * marks the source's active call; other numbers are inactive results; u = inconclusive; x = no result shown; [ ] = another dose, or the depositor's remark. Only some compounds are listed: those with a hit (about 5.3% of all), similar ones and a draw of the others. Unless noted, calls follow the shape of the dose curve; as a rule, active = well fitted inhibition curve with a large enough effect; inconclusive = small, poorly fitted or top-dose-only effect; inactive = no such curve, though single readings can be large or run the other way.
SMILES,TDP1 inh,CtBP-E1A inh,JMJD2A Tudor inh,BAZ2B inh,HP1b chromo inh,Six1-Eya2 blk
Nc1c(Cl)c(Cl)nc(C(=O)OCC(=O)N2CCCC2=O)c1Cl,x,-3,-31%,3%,21%,-2
CCOC(=O)c1cc2c(=O)n3cccc(C)c3nc2n(Cc2ccco2)c1=NC(=O)c1cccnc1,-14%,-6,u,79µM*,15%,-10
CCOc1ccc(N=C(C)C2=C(O)c3ccccc3C2=O)cc1,x,-10,-15%,-11%,11%,13
CCS(=O)(=O)N1CCc2cc(C(=O)NCCc3ccc(OC)c(OC)c3)ccc21,3%,x,-17%,-7%,18%,x
CCOc1ccc(NC(=O)CCc2nc3cccnc3n2-c2ccccc2)cc1,1%,x,-26%,-21%,31%,x
Cc1cccn2cc(-c3cc4ccccc4oc3=O)nc12,9%,5,89µM*,-9%,-13%,10
O=C1NN=COc2ccccc21,x,-5,-15%,56µM*,28%,0
Nc1cc(N)cc(-c2nc3ccccc3[nH]2)c1,11%,u,u,45µM*,-36%,u
Cc1ccc(C)c(NC(=O)CN2C(=O)C3(SCC(=O)N3c3ccc(C)c(C)c3)c3ccccc32)c1 (stereo not drawn),3%,x,-17%,0%[57.1 µM],19%,x
CCOC(=O)CSc1nc2ccccc2c(=O)n1-c1cccc(C)c1,x,x,-7%,3%,33%,x
COc1cccc(OC)c1C(=O)N1CCN(Cc2ccccc2C)CC1,-6%,1,-32%[11.4 µM],50µM*,u,8
Cc1cc(C)c2c(c1)C1C=CCC1C(c1ccc(S(=O)(=O)N3CCOCC3)cc1)N2 (stereo not drawn),10%,16,-16%,-12%,15%,-3
CN(CC(=O)NC(=O)NCc1ccco1)Cc1nc2ccccc2c(=O)[nH]1,50µM*,-15,-28%,3%,26%,-14
O=C(Nc1ccc(F)cc1F)N1CCc2c(sc3c2CCCC3)C1c1ccc(F)cc1 (stereo not drawn),4%,x,-10%,-23%,4%,x
CCN(CC)c1ccc(NC(=O)CN2CCN(CC(=O)Nc3ccccc3OC)CC2)cc1,7%,x,56µM*,u,u,-21
COc1ccccc1CC(=O)NCc1ccc2c(c1)OCO2,-2%,1,-18%,-8%,26%,14
O=C(CN1CCN(Cc2ccccc2)CC1)Nc1nc2ccccc2s1,x,-4,-21%,-15%,22%,-3
Cc1ccccc1N/C(=C(/C(Cl)=C(Cl)Cl)[N+](=O)[O-])n1nnc2ccccc21,4%,-4,u,50µM*,-5%,-4
Cc1ccc(C(=O)Nc2cc3c(cc2N2CCCCC2)n(C)c(=O)n3C)cc1,-11%,6,-14%,-18%,61%,1
COc1cc2c(cc1OC)C(COc1ccccc1OC)N(C(=O)c1ccc(S(=O)(=O)N3CCCC3)cc1)CC2 (stereo not drawn),13%,x,-21%,-14%,-1%,x
FC(F)(F)c1cccc(N2CCC(N=CN3CCCCCC3)=N2)c1,8%,x,-15%[11.4 µM],40µM*,u,u
CCS(=O)(=O)C1=NN2C(=N)/C(=C\c3ccc(OC(=O)c4ccco4)c(Br)c3)C(=O)N=C2S1,-3%,x,x,50µM*,x,x
CCN(CC)c1ccc(/C=C(\C#N)C(N)=S)cc1,11%,-6,-10%[11.4 µM],13µM*,u,-8
O=C(CSc1n[nH]c(-c2ccco2)n1)N1c2ccccc2Sc2ccccc21,4%,-11,-26%,56µM*,-10%,-10
CC1CCCCN1S(=O)(=O)c1ccc(C(=O)Nc2nnc(C3CC3)o2)cc1 (stereo not drawn),6%,u,-33%,50µM*,43%,-15
SMILES,TDP1 inh,CtBP-E1A inh,JMJD2A Tudor inh,BAZ2B inh,HP1b chromo inh,Six1-Eya2 blk
Cc1c(O)cc2c(c1O)C(=O)CC(c1ccc(O)cc1)O2 (stereo not drawn),-8%,4,u,56µM*,-6%,-28
COCC1=C2c3ccccc3[C@@H]3CNC(=O)C3(C(=O)OC)C[C@@H]2n2c(=O)n(-c3ccccc3)c(=O)n2C1 (stereo partly drawn),4%,x,x,x,x,x
O=C(O)c1ccc(COc2ccccc2/C=C2/NC(=O)N(c3cccc(Cl)c3)C2=O)cc1,25µM*,8,u,79µM*,u,u
O=C(CN1C(=O)/C(=C2/SC(=S)N(CCS(=O)(=O)O)C2=O)c2ccccc21)Nc1cccc(Br)c1,x,-3,45µM*,x,50µM*,u
S=c1[nH]nc(-c2ccc(Cl)cc2)n1-c1ccc2c(c1)OCCO2,5%,-6,u,-33%,14%,1
COCC1CCCN(Cc2cn(Cc3ccccc3)nc2-c2cc3ccccc3o2)C1 (stereo not drawn),-3%,-11,-27%,-22%,25%,-10
CC1=C(CC(=O)c2ccc(Cl)cc2)C(=O)c2ccccc2C1=O,-6%,u,32µM*,32µM*,-53%,u
COc1ccc(-c2ccc(N(C)C)cc2)cc1[C@H]1[C@H]2C=CC[C@@H](C)[C@@H]2C(=O)N1Cc1ccccc1,8%,u,5.6µM*,u,u,-26
COc1ccc(Br)c(C(=O)Nc2cc3c(cc2N2CCCCC2)n(C)c(=O)c(=O)n3C)c1,5%,x,-20%,-16%,3%,x
Cc1cc(C)c2c(=O)cc(C(=O)Nc3sc4c(c3C(=O)NCc3ccccc3)CCCC4)oc2c1,6%,x,-15%,2%,13%,x
COc1ccc2c(=O)c3c(=O)n(Cc4ccco4)c(-c4ccco4)nc3oc2c1,45µM*,u,u,u,0%,u
COC(=O)/C=C1\N/C(=N\c2nc(C)cc(C)n2)N(c2ccc(C)c(C)c2)C1=O,-8%,7,28µM*,-30%,30%,12
CC(C)(C)c1ccc(C(=O)Nc2ncn[nH]2)cc1,5%,1,9%,u,30%,-5
Cc1ccc2c(c1)Sc1c(ccc3ccccc13)N2,11%,-8,u,40µM*,u,-23
COc1ccc(CC(=O)NCCc2csc(-c3cccc(C)c3)n2)cc1,9%,x,-14%,8%,13%[57 µM],x
COc1cc(/C=C(\C#N)C(=O)NC2CCCCC2)ccc1OCc1ccc(C(=O)O)cc1,8%,-93*,-24%,-15%,2%,u

# Screening data deposited in PubChem by National Center for Advancing Translational Sciences (NCATS).
